This note sets out measurements from publication PMC7819943, “Rice protein-binding microarrays: a tool to detect cis-acting elements near promoter regions in rice”.

Whole data set: some 39,000 sequences, median “fluorescence intensity (a.u.)” near 4,300, cut for the highest 2% near 39,000. The entries come from a sample that favours the highest values as a whole.

The assay concerns the target T1, OsSMF1 (Oryza sativa, UniProt Q6ZLB0 1-436).
T1 sequence: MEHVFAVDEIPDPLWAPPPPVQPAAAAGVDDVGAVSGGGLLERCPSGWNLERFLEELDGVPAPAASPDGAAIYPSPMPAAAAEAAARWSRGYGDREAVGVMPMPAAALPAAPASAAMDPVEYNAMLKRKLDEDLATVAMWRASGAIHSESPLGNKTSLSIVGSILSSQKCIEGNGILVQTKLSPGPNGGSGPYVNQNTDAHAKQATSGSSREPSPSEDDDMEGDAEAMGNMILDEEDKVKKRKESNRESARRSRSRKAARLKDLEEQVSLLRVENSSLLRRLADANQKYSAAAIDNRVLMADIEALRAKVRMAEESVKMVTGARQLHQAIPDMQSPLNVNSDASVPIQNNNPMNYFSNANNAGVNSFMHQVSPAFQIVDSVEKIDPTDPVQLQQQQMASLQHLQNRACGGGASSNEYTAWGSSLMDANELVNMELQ
Briefly: protein-binding microarray (RPBM); PBS, 2% BSA, 51.3 ng/ul salmon testes DNA, 50 uM zinc acetate, 200 nM TF, 25 C, 1 h; high values mean tight binding. The note with it: protein: recombinant; tags: N-terminal polyhistidine and DsRed monomer fusion (pET32a); chain copies: 2; label: CyDye5-dUTP incorporated in the synthesized complementary strand; 3' TTTTT single-stranded linker to array surface; dsDNA, one strand shown. A digest of the protocol:
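In PBS with 2% BSA, salmon testes DNA and 50 µM zinc acetate, 200 nM protein was incubated on a custom Agilent array at 25 °C for 1 h and then washed off. The array had been made double-stranded by primer extension with Cy5-dUTP and blocked with 2% BSA. The proteins were transcription factors fused N-terminally to polyhistidine and DsRed, expressed in E. coli BL21-CodonPlus and purified on Ni–NTA. The binding signal is per-feature fluorescence intensity (arbitrary units) from an Axon 4000B scanner.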
With “TTTGAAAATAATACTCCCTCCGTTTCATAATATAAGTGATCGGAGTCACCTAGTGCAG”, the binding signal was 3260 fluorescence intensity (a.u.).

On to “AATCATTTTATTTGACTAATACACGTCAGGATTGAATGAGCGGAGTCACCTAGTGCAG”, for which the binding signal was 4880 fluorescence intensity (a.u.).

For the sequence “AATCTATGCATATATATATATATATATATGTCTAGATTCACGGAGTCACCTAGTGCAG”, the binding signal is 3240 fluorescence intensity (a.u.).

In the case of “GCATAGGAAGGTGACATGGCATATCCATGTGGCGATTTTGCGGAGTCACCTAGTGCAG”, the binding signal is 7280 fluorescence intensity (a.u.).

As to “AAAGTCCGCTCGTGTTATTGGTAATTGAACTACTAAGCTACGGAGTCACCTAGTGCAG”, the binding signal was 41300 fluorescence intensity (a.u.).

As for “GGAGAAAATTGCGGAGGGGATCCACAGTTCCAGCCGCGTGCGGAGTCACCTAGTGCAG”, the binding signal was 3190 fluorescence intensity (a.u.).

As for “GAAACCTGATGATGCTTGATGGAAATCCATTAGACAGCGTCGGAGTCACCTAGTGCAG”, the binding signal was 4580 fluorescence intensity (a.u.).

“GAGCGCGGAAGCCGGCGGCGGCCGTACGTGTTCGGCCGGCCGGAGTCACCTAGTGCAG”: the binding signal is 3410 fluorescence intensity (a.u.).

“GCAGAGGCGGCGAGGCTCGGCTTCTTCTCGAACGGCGCCGCGGAGTCACCTAGTGCAG”: the binding signal is 27600 fluorescence intensity (a.u.).

As to “ATTCTAATGACACCTAAGTGCCACGTCAACGCCACGTGGACGGAGTCACCTAGTGCAG”, the binding signal was 45100 fluorescence intensity (a.u.).

For the sequence “GCTTGCTTGCTTGCATCCTCCTCACATTCACCACGAGGTTCGGAGTCACCTAGTGCAG”, the binding signal is 3670 fluorescence intensity (a.u.).

For “TGGATATTTTCTACCCCTGGACCCAGCTGTCAGATCCAACCGGAGTCACCTAGTGCAG”, the binding signal was 3250 fluorescence intensity (a.u.).

As for “CATCAGATGCGCCCATCGCTTGAAGGAGAGACGCCGAGACCGGAGTCACCTAGTGCAG”, the binding signal was 27300 fluorescence intensity (a.u.).

With “TCCTCCTTCCTTCCACCTCACCCCAACCCCAACCCCAACCCGGAGTCACCTAGTGCAG”, the binding signal is 4080 fluorescence intensity (a.u.).

As for “GCCACGCCCAACCCGTGTCACTGTCACGTGGGCCCCACCCCGGAGTCACCTAGTGCAG”, the binding signal is 7720 fluorescence intensity (a.u.).

Take “CGAGTGCCACGCGTGCGCCCACCGCCACGTCACCGATCCCCGGAGTCACCTAGTGCAG”: the binding signal was 53800 fluorescence intensity (a.u.).

Regarding “GGTGACAATTGTCATTTGCTCAGCAACTAACATTACTAAACGGAGTCACCTAGTGCAG”, the binding signal is 18200 fluorescence intensity (a.u.).

“GATCAACCTTATTTCTGCAAGCAAATCAAAGAAACAAGCACGGAGTCACCTAGTGCAG”: the binding signal was 41700 fluorescence intensity (a.u.).

On to “CTCTGCTCTCAAATGCTCTGTGTGCGATCAGGTATTCATGCGGAGTCACCTAGTGCAG”, for which the binding signal is 3270 fluorescence intensity (a.u.).

In the case of “CTTGCCGTCGACGCGAAGGAACCGCCACCCGACGTCAGCTCGGAGTCACCTAGTGCAG”, the binding signal was 5610 fluorescence intensity (a.u.).

On to “TCGATTCATTCGTTCCTTGGGTCGTGTCAGCATGGCCCATCGGAGTCACCTAGTGCAG”, for which the binding signal was 11100 fluorescence intensity (a.u.).

Regarding “GCCTTCCCTTCCTTCCTCTGCCAATGGCCGCGCGTCAGCCCGGAGTCACCTAGTGCAG”, the binding signal was 3390 fluorescence intensity (a.u.).

As to “CCCCATCCTAGATGGAACAACCACGTCATCTCATGGGTGACGGAGTCACCTAGTGCAG”, the binding signal is 14800 fluorescence intensity (a.u.).

With “AGTTTTGTACGCATGTGTGGCGCTGACGTCATGCCCGATCCGGAGTCACCTAGTGCAG”, the binding signal was 18000 fluorescence intensity (a.u.).

“GTGAGAGAAGCCGCCTTGGATGATGTCAACCATGGTGGCGCGGAGTCACCTAGTGCAG”: the binding signal was 6930 fluorescence intensity (a.u.).

Regarding “AGGGCGAGGAGGCGCTTGAGGGCGTCGAGCTTGTCGGCATCGGAGTCACCTAGTGCAG”, the binding signal was 28400 fluorescence intensity (a.u.).

For the sequence “TAGGGGAGCCTCGACACGACGCCGCTGGCGTGGCGCGTCCCGGAGTCACCTAGTGCAG”, the binding signal is 9370 fluorescence intensity (a.u.).

With “CTCGAGCCCGCGGATGGCGCCCCATGGCGTGGCGGCGGAGCGGAGTCACCTAGTGCAG”, the binding signal was 3820 fluorescence intensity (a.u.).

With “TTCCATTTCTTCCCCTCGCCAAGGCGAGGCCGCGAGAGGGCGGAGTCACCTAGTGCAG”, the binding signal was 9040 fluorescence intensity (a.u.).

For the sequence “GGCTTCCCGCGCCACAAGCTTTGCCGCCACCTCCTCCTCGCGGAGTCACCTAGTGCAG”, the binding signal is 3230 fluorescence intensity (a.u.).

On to “CAGTTCTTAAACTTGTAAAGTTGTGTCATATACCACATTACGGAGTCACCTAGTGCAG”, for which the binding signal was 39600 fluorescence intensity (a.u.).

In the case of “AGCGGACGCGCGGTATGGTCGATGGATGATGACACACGGTCGGAGTCACCTAGTGCAG”, the binding signal is 5210 fluorescence intensity (a.u.).

Take “CACCAAACCCCAACCCACCTCCAGGTCATCCACCCACATCCGGAGTCACCTAGTGCAG”: the binding signal was 3900 fluorescence intensity (a.u.).

For “CGTCCACGTCCATCTCCGCCGCTGACAGCACCAGCTCTTCCGGAGTCACCTAGTGCAG”, the binding signal was 5020 fluorescence intensity (a.u.).

In the case of “TTATGATGTAATTAGGCTCAAAAGATTCGTCTCGCAATTTCGGAGTCACCTAGTGCAG”, the binding signal was 44200 fluorescence intensity (a.u.).

Take “CTAGAGGAAGTGGGGAAGCCGACGACCCCACGTCTCGCCACGGAGTCACCTAGTGCAG”: the binding signal was 3940 fluorescence intensity (a.u.).

In the case of “TACTTTCAACTCTAACTTGAAAACTTTCAACTTTGACTTGCGGAGTCACCTAGTGCAG”, the binding signal was 3860 fluorescence intensity (a.u.).

In the case of “TAAAATAGTTTTAAAACTTTAAGTTGAAAGTAAATACTTTCGGAGTCACCTAGTGCAG”, the binding signal was 27900 fluorescence intensity (a.u.).

Take “GACTAACAAAATCGTTGAAACTTGCGAAGTTTCTTTTGATCGGAGTCACCTAGTGCAG”: the binding signal is 64700 fluorescence intensity (a.u.).

Take “CCACCCACGGAGCCAGCTCACTACCACCGTTTGTCGCCTCCGGAGTCACCTAGTGCAG”: the binding signal is 4360 fluorescence intensity (a.u.).

As to “TTCTTCCTCCGTCAGTTCATCATCTCTCTGTGTGTGTTTTCGGAGTCACCTAGTGCAG”, the binding signal is 3570 fluorescence intensity (a.u.).

Turning to “ACATGTGTTCACGCGTGTGTATCTTCTACTCCCTCCGTTTCGGAGTCACCTAGTGCAG”, the binding signal was 43200 fluorescence intensity (a.u.).

Turning to “GTACTACTCCCTCCGTTTCTCCCTCCGTTTCAAAATGTTTCGGAGTCACCTAGTGCAG”, the binding signal is 3220 fluorescence intensity (a.u.).
